Among all 370,000 compounds or so, about 2,600 (0.7%) were called active.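 The calls were made as follows: active = inhibition above a per-plate cutoff, mean inhibition of test wells between control levels plus 3 SD (cut at about 38% in these data); inactive = the rest.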 The sample as a whole holds a higher share of actives than the screen did.

As usually defined, the inhibition is the change of the read-out against control, counted positive when it falls.

The target in this test is COUP transcription factor 2 (Homo sapiens) (UniProt P24468). As to the kind of experiment: COUP-TFII reporter suppression in human cells – cell-based, luciferase reporter, HEK293T, luminescence, primary screen (AID 686940).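 Also: cells cotransfected with COUP-TFII expression vector driving the NGFI-A reporter; 0% = median of COUP-TF2 test wells and 100% = reporter-only cells.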 The following applies: HEK293T NGFI-A luciferase reporter, at 8.6 µM, active compounds read high. (In general: Reporter assays use an easily measured gene product as a stand-in for the process of interest.)
Chain of COUP transcription factor 2 (Homo sapiens) (P24468 whole entry, looked up): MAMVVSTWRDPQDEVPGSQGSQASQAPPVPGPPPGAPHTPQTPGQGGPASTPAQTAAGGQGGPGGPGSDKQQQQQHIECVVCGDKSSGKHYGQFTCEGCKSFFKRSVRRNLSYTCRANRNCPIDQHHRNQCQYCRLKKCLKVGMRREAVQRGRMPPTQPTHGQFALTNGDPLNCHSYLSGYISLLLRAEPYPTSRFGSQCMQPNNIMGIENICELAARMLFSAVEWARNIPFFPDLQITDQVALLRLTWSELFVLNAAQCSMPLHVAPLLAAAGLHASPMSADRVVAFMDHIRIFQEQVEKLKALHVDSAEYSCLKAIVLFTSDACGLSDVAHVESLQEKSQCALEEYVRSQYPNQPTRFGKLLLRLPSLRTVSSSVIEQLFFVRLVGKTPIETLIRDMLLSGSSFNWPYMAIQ
For `COC(=O)[C@]12C[C@H](CC(=O)NCc3cccc4ccccc34)C(=O)N(CCc3ccc(OC)c(OC)c3)C1=C[C@H](C1CCCC1)O[C@@H]2C`, the inhibition was 13.6% (inactive).
Under `COc1ccc(-c2csc3ncnc(N4CCN(S(=O)(=O)c5cccc(F)c5)CC4)c23)cc1` stands -7.61% (inactive); under `CCN(CC)S(=O)(=O)c1ccc(N(C)Cc2ccc(C(F)(F)F)cc2)nc1`, 41.6% (active).
Under `COc1ccccc1CCNC(=O)C1CCN(c2nc(C)cc(C)n2)CC1` stands 1.51% (inactive); under `O=C1CC[C@@]23CCCN2C(=O)CCC[C@H]3[C@H]1Cc1ccccc1`, -3.33% (inactive); under `COc1ccc(C2(CNC(=O)Cc3ccc(OC)c(OC)c3)CCCC2)cc1`, -3.38% (inactive).
Regarding `CCCS(=O)(=O)N1CCC(CCOc2ccccc2)(C(=O)OCC)CC1`, the inhibition was 12% (inactive).
The figure for `Cc1ccc(-n2c(SCC(=O)Nc3cccc4ccccc34)nnc2-c2ccccn2)cc1` is 14.2% (inactive).
The figure for `CC(C)(C)c1ccc(Oc2ccc(N)cc2)cc1` is 100% (active); for `Cc1cc(C)n2ncc(C(=O)Nc3ccc4c(c3)OCCO4)c2n1` it is -31.2% (inactive).
As to `COC(=O)c1cccc(Cn2ccc3ccc(-c4ccc5ccn(C(=O)c6ccccc6C)c5c4)cc32)c1`, the inhibition was -1.59% (inactive).
Under `Cc1ccccc1CN1CCCCC(NC(=O)c2cccc(C#N)c2)C1=O` (configuration not stated) stands -2.68% (inactive).
Take `Cc1cc(C)nc(NC(=S)N2CCN(c3ccc(C(F)(F)F)cn3)CC2)c1`: the inhibition was 22.9% (inactive).
Take `Cc1ccc(-c2nc(C3CCCN(S(=O)(=O)c4ccc(Br)s4)C3)no2)cc1` (configuration not stated): the inhibition was 2.13% (inactive).
For the compound `COc1ccc(CN2C(=O)N3Cc4cc(OC)ccc4C3CS2(=O)=O)cc1` (configuration not stated), the inhibition was -0.26% (inactive).
As to `Cn1c(=O)c2c(nc(NCc3ccccc3)n2CC(N)=O)n(C)c1=O`, the inhibition was 4.42% (inactive).
The figure for `COC(=O)C1CN(Cc2ccc(F)cc2)CCS(=O)(=O)N1Cc1ccc(Cl)cc1` (configuration not stated) is 7.77% (inactive).
The figure for `COC(=O)C[C@@H]1CC[C@@H]2[C@H](COc3ccc(NC(=O)c4cccc(F)c4)cc3C(=O)N2C)O1` is -0.62% (inactive); for `CCN(CC)P(=O)(C(NC(=O)OC)C(F)(F)C(F)(F)C(F)(F)C(F)F)N(CC)CC` (configuration not stated) it is 98.4% (active); for `Cc1ccc(S(=O)(=O)N2CCCC(C(=O)N3CCN(C)CC3)C2)cc1` (configuration not stated) it is 8.22% (inactive).
Under `COc1ccccc1CNCc1cccs1` stands 9.93% (inactive); under `C=CCN(Cc1ccc2c(c1)OCO2)C(C#CC1CC1)C(C)(C)C` (configuration not stated), 9.73% (inactive); under `CCC(=O)Nc1ccc2c(c1)C(=O)N(C)[C@H]1CC[C@H](CC(=O)NCCOC)O[C@@H]1CO2`, 13.3% (inactive).
As to `COc1ccc(-n2c(SCC(=O)NC3CCCC3)nnc2-c2ccncc2)cc1`, the inhibition was 4.6% (inactive).
`CCc1cc(-c2nnn(CCC3COCCO3)c2CC)ccc1-c1cn(Cc2ccc3ccccc3c2)nn1` (configuration not stated): the inhibition was 57.9% (active).
Consider `CC(=O)OCCN1CCCC12CCC(c1ccccc1)CC2` (configuration not stated), for which the inhibition was -6.1% (inactive).
Regarding `Cc1ccsc1C(=O)OCC(=O)c1cc(C)n(CC2CCCO2)c1C` (configuration not stated), the inhibition was 87.1% (active).
As to `COc1ccc2c(c1)CN1CN(CCc3ccccc3)S(=O)(=O)CC21` (configuration not stated), the inhibition was 16% (inactive).
The figure for `O=C(NCCCc1ccccc1)[C@H](Cc1ccccc1)NC1(C(=O)NCCc2c[nH]c3ccccc23)CCC1` is 7.14% (inactive); for `COc1cc(/C=C/C(=O)N2CCc3ccccc3C2)cc(OC)c1OC` it is -52.5% (inactive).
In the case of `COc1ccnc(C(=O)N2CCC(Oc3cccnc3)CC2)c1`, the inhibition was -26.8% (inactive).
Under `O=C(OC12CCCN(C1)/C(=C/c1cccnc1)C2)C1CCCC1` (configuration not stated) stands 0.25% (inactive); under `CCN(CC)S(=O)(=O)c1ccc(N(C)Cc2cccc(OC)c2OC)nc1`, 1.36% (inactive); under `CCOC(=O)[C@]12CCCCC/C=C\1N(Cc1ccc(OC)cc1)C(=O)[C@H]2CC(=O)NCc1ccc(C)o1`, -9.71% (inactive).
Under `CCCCCc1c(-c2ccc(OC)c(OC)c2)ncn1CCc1ccccc1OC` stands 57% (active); under `COC(=O)CC1CCc2cc(C)cc(C(CC(C)C)NC(=O)[C@H](CC(C)C)NC(=O)OCc3ccccc3)c2O1` (some centres not stated), 5.51% (inactive).
Turning to `Cc1ccc(-c2nc3c(C)cc(Br)cn3c2Cc2ccccc2)cc1`, the inhibition is -5.6% (inactive).
For `Nc1[nH]c(/C=C2/CCCCC2n2[nH]c(=O)n(-c3ccccc3)c2=O)c(Cc2ccccc2)[n+]1Cc1ccccc1` (configuration not stated), the inhibition is 10.8% (inactive).
Take `C[C@H](C(=O)N(C)c1ccccc1)[C@@H](O)c1ccc2ccccc2c1`: the inhibition is 10.2% (inactive).
For `COc1ccc(NC(=O)C2Cc3c(-c4ccc(Cl)cc4)ccnc3O2)cc1` (configuration not stated), the inhibition is 5.98% (inactive).
Regarding `CCCNC(=O)c1ccccc1NC(=O)CSCc1ccc(OC)cc1`, the inhibition was 10.2% (inactive).
For the compound `Fc1ccc2[nH]c3c(N4CCSCC4)ncnc3c2c1`, the inhibition was 45.2% (active).
Take `CCOC(=O)N1CCN(C(=O)C[C@@H]2C(=O)N(CCc3ccc(Cl)cc3)C3=CCCC[C@]32C(=O)OCC)CC1`: the inhibition is 45.6% (active).
On to `COC(=O)[C@H](C(C)C)N(CCc1cn(Cc2ccccc2)nn1)S(=O)(=O)c1ccc(F)cc1Br`, for which the inhibition was -0.51% (inactive).
The figure for `Cc1nc(-c2ccc(Cl)cc2)sc1C1(C)CC(c2ccccc2F)=NO1` (configuration not stated) is -23.8% (inactive); for `COc1ccc(S(=O)(=O)N2CCCC(C(=O)N3CCN(C)CC3)C2)cc1C` (configuration not stated) it is -0.76% (inactive); for `Cc1ccc(NC(=O)COc2coc(CN3CCc4ccccc4C3)cc2=O)cc1Cl` it is 8.3% (inactive).
For `COC(=O)C1CN(CCc2ccccc2)CCS(=O)(=O)N1Cc1ccc(F)cc1` (configuration not stated), the inhibition is 3.48% (inactive).
For `O=C(Nc1ccc(S(=O)(=O)NCC2CCCO2)cc1)c1ccc(F)cc1` (configuration not stated), the inhibition is 45.5% (active).
As to `O=C(c1ccccc1)c1ccc(-c2ccccc2C(=O)NC2CCCCN(Cc3ccc(Cl)cc3)C2=O)cc1` (configuration not stated), the inhibition was -10.4% (inactive).
Under `CC(C)(C)OC(=O)NCCc1ccccc1/C=C/S(=O)(=O)NCc1ccc(F)cc1` stands 13.2% (inactive); under `CCSc1nsc(NC(=O)Nc2cccc(C(C)=O)c2)n1`, 17.5% (inactive); under `Cc1nc(CNS(=O)(=O)c2ccc(Oc3ccccc3)cc2)cs1`, 50.2% (active).
Under `CC(C)(C)OC(=O)NCc1cc(F)ccc1/C=C/S(=O)(=O)NCCc1ccccc1` stands 9.33% (inactive).
The figure for `O=C(CNC(=O)c1ccccc1)OC(C(=O)Nc1cc([N+](=O)[O-])ccc1F)c1ccccc1` (configuration not stated) is 1.21% (inactive); for `CCc1cc2c(NC3CCCC3)ncnc2s1` it is 39.9% (active); for `C=CCN(C)CC#Cc1ccccc1` it is 17.2% (inactive).
In the case of `COc1ccc(CC(N)c2csc(NC(=O)Nc3ccc(C(C)C)cc3)n2)cc1` (configuration not stated), the inhibition was 15.8% (inactive).
Consider `CC(c1c[nH]c2ccccc12)c1c(-c2ccccc2)n(C)c2ccccc12` (configuration not stated), for which the inhibition was 0.69% (inactive).
For the compound `O=C(O)c1ccc(NC(=O)c2ccc(COc3ccc(Cl)cc3)o2)cc1`, the inhibition is -7.9% (inactive).
Under `O=C(Nc1ccc(N2CCOCC2)c(Cl)c1)c1ccc(S(=O)(=O)N2CCOCC2)cc1` stands 6.88% (inactive); under `Cc1ccc(-c2nnc(SCC(=O)Nc3ccc(Oc4ccccc4)cc3)n2Cc2ccco2)cc1`, 13.6% (inactive); under `CC(Nc1nc(C(F)(F)F)nc2ccccc12)c1cccs1` (configuration not stated), -15.1% (inactive).
Under `O=C(CCl)NC1CCCCN(Cc2cccc(C(F)(F)F)c2)C1=O` (configuration not stated) stands 4.87% (inactive); under `COc1ccc(Cn2c(=O)sc3ccccc32)cc1OC`, 48.4% (active).
The figure for `CC(=O)c1ccccc1OCc1ccc(C(=O)c2ccccc2)cc1` is 23.1% (inactive); for `Cc1ccc(-n2c(COc3ccccc3)nnc2SCC(=O)Nc2ccc3c(c2)OCCO3)cc1` it is 9.88% (inactive); for `Cc1ccc2nc(-c3ccc(Br)cc3)cn2c1` it is 46.6% (active).
On to `C=CCN1C(C(=O)OC)CN(Cc2cn(Cc3ccccc3)nn2)CCS1(=O)=O` (configuration not stated), for which the inhibition is -8.52% (inactive).
`Cc1cc(NS(=O)(=O)c2ccc(NC(=O)CSc3nnc(-c4ccc(C(C)(C)C)cc4)n3Cc3ccco3)cc2)nc(C)n1`: the inhibition was 1.48% (inactive).
Consider `Cc1ccc(NC(=O)Cc2cccc(F)c2)c(S(=O)(=O)N2CCOCC2)c1`, for which the inhibition was -8.19% (inactive).
`C=C1C(C(C)C)N(C)C2=NC(c3ccccc3)CC(=O)N12` (configuration not stated): the inhibition is -5.15% (inactive).
In the case of `CCOC(=O)N1CCN(C(=O)C[C@H]2C[C@@]3(C(=O)OC)C(=C[C@H](C(C)(C)C)O[C@@H]3C)N(Cc3ccc(Cl)cc3Cl)C2=O)CC1`, the inhibition was -1.12% (inactive).
As to `CCOC(=O)[C@]12CCCC=C1N(Cc1ccc(OC)cc1)C(=O)[C@@H]2CC(=O)N1CCOCC1`, the inhibition was 11.8% (inactive).
The figure for `COc1ccccc1CNC(=O)c1ccc(Cl)c(S(=O)(=O)N2CCCC2)c1` is 0.19% (inactive); for `O=C(Nc1ccc(Cl)c(Cl)c1)N1CC=C(c2ccccc2)CC1` it is -16.9% (inactive).
Under `Cc1ccc(F)cc1NC(=O)CSCc1c(C)noc1C` stands 2.99% (inactive); under `c1ccc(Cc2ccc(OCCn3ccnc3)cc2)cc1`, 54.5% (active).
The figure for `CN(CCO)c1cccc2c1S(=O)(=O)N(Cc1cn(Cc3ccc(C(F)(F)F)cc3)nn1)Cc1ccccc1O2` is -35.7% (inactive); for `C=CCN(C(=O)[C@@H](CCCC)[C@@H](O)c1ccc(Cl)cc1)c1ccccc1` it is -5.06% (inactive); for `O=C(Nc1nc2ccc(Cl)cc2s1)c1cc(-c2ccc(Cl)cc2)nc2ccccc12` it is -23.3% (inactive).
For the compound `O=C(Nc1ccccc1Cl)/C(Cl)=C(\Cl)S(=O)c1ccccc1` (configuration not stated), the inhibition was 99% (active).
As to `C=CCSc1nsc(NC(=O)Nc2cccc(C(C)=O)c2)n1`, the inhibition is 38.1% (active).
Turning to `C=C(C)C#CC(Cc1ccccc1)NCC1CC1` (configuration not stated), the inhibition is 7.7% (inactive).
The figure for `O=C(NCCc1c[nH]c2ccccc12)OCc1cn(-c2c(F)cccc2F)nn1` is -1.45% (inactive); for `Cc1ccc(CN2CCCCC(NC(=O)C3CCCCC3)C2=O)cc1` (configuration not stated) it is 2.64% (inactive).
With `CCOc1ccc(NS(=O)(=O)c2ccc(Cl)c(C(=O)N(C)Cc3cccnc3)c2)cc1`, the inhibition was -10.5% (inactive).

The record behind these values is PubChem BioAssay AID686940 (The Scripps Research Institute Molecular Screening Center, 2013).
